Bioassay records: PubChem BioAssay, Sanford-Burnham Center for Chemical Genomics
Artemis inh – blocks endonuclease activity of human Artemis; recombinant Artemis, quenched FAM hairpin cleavage fluorescence; inhibition, % at 10 µM; 0.78% of 30,000 active;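 active = at 10 µM dose, at least 30% inhibition, measured as corrected fluorescence normalized to stimulator and neutral control wells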
* = called active by the depositor. The entries come from a sample that favours hits as a whole.

SMILES | Artemis inh
C/C(CC(=O)Nc1ccccn1)=N\NC(=O)C(=O)Nc1cccc(Cl)c1C | 0
Cc1cccc(C)c1OCC(=O)N/N=C/c1ccc2c(c1)OCO2 | -5
CCN(CC)c1ccc(-c2nn3c(-c4n[nH]c5c4CCC5)nnc3s2)cc1 | 58*
Cc1ccc(N(CC(=O)N/N=C/c2cccs2)S(C)(=O)=O)cc1Cl | -5
CCOc1ccc(/C=N/NC(=O)COc2ccccc2-c2ccccc2)cc1 | 17
Cc1cc(OCC(=O)N2CCCC2)cc(C)c1Cl | 4
c1ccc2c(N3CCCCCC3)nc(-c3ccncc3)nc2c1 | 2
CCOC(=O)c1ccc(Nc2nc(-c3cccnc3)nc3ccccc23)cc1 | 21
S=c1[nH]nc(C2COc3ccccc3O2)o1 (stereo not given) | 31*
COc1ccccc1N1CCN(c2nc(N)c(C#N)c(CC#N)c2C#N)CC1 | -3
Cc1cc(C)c2cc(CN(CCO)Cc3nnnn3Cc3ccc(F)cc3)c(=O)[nH]c2c1 | 1
COc1ccc(/C=N/NC(=O)c2nc(-c3ccccc3)cc(-c3ccccc3)n2)cc1 | 35*
COCCN(C(=O)COc1ccc(Cl)cc1)c1nnc(-c2cccnc2)s1 | -6
C(/C=C/c1ccco1)=N/N1CCN(c2ccccc2)CC1 | 0
CC(C)C(C(=O)O)N1C(=O)/C(=C/C=C/c2ccco2)SC1=S (stereo not given) | 39*
Cc1[nH]nc2c1C(c1cn[nH]c1-c1ccc(F)cc1)C(C#N)=C(N)O2 (stereo not given) | 2
Cc1ccc(S(=O)(=O)N(C)Cc2ccc(-c3nnc4n3CCC4)cc2)cc1 | -4
c1ccc(-c2cn3c(n2)SCC3)cc1 | -5
CCOc1ccccc1NC(=O)c1ccccc1-c1nc(-c2ccccc2OC)no1 | -7
COc1cccc(/C=N/NC(=O)CSc2nnc(C)n2-c2ccccc2)c1OC | -10
O=C(CCC(=O)c1cccs1)OCC(=O)N1CCN(C(=O)c2ccco2)CC1 | 2
O=C(Nc1nc2n(n1)C(c1ccccc1)CC(c1ccc(Cl)cc1)N2)c1ccco1 (stereo not given) | 31*
O=C(CSc1nnc(-c2ccccc2NC(=O)c2ccccc2)o1)OC1CCCCC1 | -6
CCOC(=O)c1cc(CNC(=O)c2c(C)oc3c2CCCC3)c(C)o1 | 13
Cc1cc(C)nc(-n2nc(C)c3c(=O)[nH]c(C(F)(F)F)nc32)n1 | -9
SMILES | Artemis inh
Cc1ccc2c(c1)c(=O)c1c3n2CCN(C(=O)CCl)C3CC1 (stereo not given) | 34*
COc1ccc(C2(CNC(=O)CCC(=O)O)CCCC2)cc1 | 3
COc1ccc(OC)c(NC(=O)c2ccccc2NS(=O)(=O)c2cccc3cccnc23)c1 | -1
COc1ccc(CNC(=O)C2CC(=O)N(c3ccc(OCC(=O)N4C(C)CCCC4C)cc3)C2)cc1 (stereo not given) | -8
CCCOc1nc(N)c(C#N)c(-c2ccccc2F)c1C#N | -2
Cc1cc(Nc2nc3ccccc3[nH]c2=O)n(-c2ccccc2)n1 | 4
Cc1cccc(C)c1NC(=O)/C(=C/c1ccco1)c1ccccc1 | 0
O=C(c1ccc(S(=O)(=O)Nc2ccc(F)cc2)cc1)N1CCN(C(=O)c2ccco2)CC1 | 3
O=C(Nc1nc(-c2ccccn2)cs1)c1ncc(Cl)c(Cl)c1Cl | 23
Cc1[nH]c2ccccc2c1C(=O)CN1CCCCC1CCO (stereo not given) | -3
CC(C)(C)NC(=O)COC(=O)c1cncc(Br)c1 | 1
CCOC(=O)c1cnc(C(C)(C)C)[nH]c1=O | 0
CN1/C(=N\O)c2cccc3cccc1c23 | 38*
O=C1CCCN1CC(CN1CCOCC1)Sc1nc2ccccc2c(=O)n1-c1ccccc1 (stereo not given) | 33*
CC1(C)Nc2ccccc2N(CC(=O)N2CCCCC2)C1=O | 1
C=CCOC(=O)c1cc(-c2ccc(/C=C3\C(=O)NC(=O)C(C#N)=C3C)o2)ccc1Cl | 36*
Oc1ccccc1-c1nc(N2CCN(Cc3ccccc3)CC2)c2ccccc2n1 | 13
Cc1ccc2cc(CNC(C)C)c(=O)[nH]c2c1 | 4
Cc1ccc2[nH]c(=O)c(CN(Cc3ccc4c(c3)OCO4)Cc3nnnn3Cc3ccco3)cc2c1 | 35*
Cc1cc(NS(=O)(=O)c2ccc(NC(=O)c3ccco3)cc2)no1 | 7
O=C(N/N=C/c1ccco1)c1cc(-c2ccc3ccccc3c2)n[nH]1 | 23
COc1cc(NCCCC(C)N)c2ncccc2c1 (stereo not given) | 55*
Cc1cc(C)c2nc(SCC(=O)N3CCCCC3)c(C#N)cc2c1 | 1
COc1cc(C)c(Cl)cc1S(=O)(=O)N(C)C | -5
Cc1ccc(C)c(NC(=O)CSc2nnc(-c3ccccc3)n2N)c1 | -3
SMILES | Artemis inh
O=C(Nc1cccc(C(F)(F)F)c1)c1ccc2nc(-c3ccco3)c(-c3ccco3)nc2c1 | 42*
CCOC(=O)C(C)n1cnc2c(cnn2-c2ccc(Cl)cc2)c1=O (stereo not given) | -6
CCOC(=O)c1ccc(NC(=O)CCOc2ccccc2)cc1 | 2
Cc1ccc(C2C(C#N)=C(N)Oc3n[nH]c(-c4cccs4)c32)cc1 (stereo not given) | 1
Cc1ccccc1CS(=O)(=O)Cc1ccc(C(=O)NCc2cccnc2)o1 | -6
Cn1c(CSc2nc3ccccc3s2)nnc1SCC(=O)NCCCN1CCOCC1 | 0
